Measured values as given in PubChem BioAssay.
“And” between values parts separate entries of the source, which are not always exact repeats. Equal values may be shown once. For some assays here: Potency and affinity values are given separately. Where a structure was tested more than once in an assay, its records may differ in their call. The source made the active and inactive calls. A call without a number means that no potency is given here. Unless noted, how the calls were made is not given here.

Assays:
[1] = antimalarial activity against Dd2 strain (AID 2302;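 active means growth inhibition above 50% at the single 2 µM test dose, taken to imply half-maximal potency below 2 µM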); details: P. falciparum Dd2 in RBCs, LDH growth readout, 72 h; at 2 µM; stronger effect = higher value
[2] = human hepatoma cell viability loss – ATP luminescence, cytotoxicity control for P. falciparum antimalarial project, primary screen (AID 2303;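 active means inhibition above 50%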); details: HepG2 viability, 24-48 h, at 10 µM, stronger effect = higher value
[3] = molecular target: L-lactate dehydrogenase (Plasmodium falciparum (isolate CDC / Honduras)) (UniProt Q27743); experiment: PfLDH activity inhibition – cell lysate, 3D7 strain, counter-screen for P. falciparum growth inhibition project (AID 2304); details: P. falciparum 3D7 crude extract, LDH APAD/NBT absorbance; at 2 µM; stronger effect = higher value
Chain of L-lactate dehydrogenase (Plasmodium falciparum (isolate CDC / Honduras)) (Q27743 whole entry, looked up): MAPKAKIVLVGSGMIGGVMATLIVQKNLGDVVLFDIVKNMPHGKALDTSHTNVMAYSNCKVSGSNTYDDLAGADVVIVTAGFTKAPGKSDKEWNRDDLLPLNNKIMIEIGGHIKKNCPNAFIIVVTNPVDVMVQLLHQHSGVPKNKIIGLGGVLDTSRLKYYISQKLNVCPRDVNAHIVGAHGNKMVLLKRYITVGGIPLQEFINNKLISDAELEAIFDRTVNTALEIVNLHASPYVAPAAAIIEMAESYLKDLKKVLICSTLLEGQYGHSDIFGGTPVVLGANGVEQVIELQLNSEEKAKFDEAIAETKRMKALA

[4] = inhibition of 3D7 malaria parasite growth – strain 3D7 (AID 2306); details: P. falciparum 3D7 erythrocytic growth, LDH absorbance, 72 h; at 2 µM; stronger effect = higher value
[5] = molecular target: Calcium-dependent protein kinase 1 (Plasmodium falciparum (isolate 3D7)) (UniProt P62344); experiment: PfCDPK1 kinase inhibitors, biochemical, TCAMS library (AID 1159585; cut-off not given, nearly all actives have IC50 up to about 0.98 µM;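 further: inhibitors leave more ATP so luminescence rises with inhibition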); details: recombinant PfCDPK1, Kinase-Glo ATP depletion luminescence
Chain of Calcium-dependent protein kinase 1 (Plasmodium falciparum (isolate 3D7)) (P62344 whole entry, looked up): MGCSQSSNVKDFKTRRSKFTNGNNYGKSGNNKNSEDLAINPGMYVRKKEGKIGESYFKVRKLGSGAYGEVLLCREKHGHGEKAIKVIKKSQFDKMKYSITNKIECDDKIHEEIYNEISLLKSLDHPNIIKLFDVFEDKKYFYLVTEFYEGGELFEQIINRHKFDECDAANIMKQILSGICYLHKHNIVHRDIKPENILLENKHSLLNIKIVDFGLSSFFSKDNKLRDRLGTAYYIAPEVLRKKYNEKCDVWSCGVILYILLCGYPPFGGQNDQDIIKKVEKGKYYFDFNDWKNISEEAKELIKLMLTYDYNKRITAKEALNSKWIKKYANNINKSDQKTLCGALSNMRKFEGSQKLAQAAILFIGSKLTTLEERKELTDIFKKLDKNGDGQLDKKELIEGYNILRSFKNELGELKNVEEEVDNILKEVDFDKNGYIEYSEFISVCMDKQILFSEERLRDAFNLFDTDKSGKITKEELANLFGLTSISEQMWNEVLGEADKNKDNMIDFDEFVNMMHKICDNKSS

[6] = molecular target: Plasmodium falciparum protein kinase 6 (PK6, PF3D7_1337100) (UniProt Q8IDW1); experiment: PfPK6 kinase inhibitors, biochemical, TCAMS library (AID 1159586); details: recombinant PfPK6, Kinase-Glo ATP depletion luminescence
Chain of Plasmodium falciparum protein kinase 6 (PK6, PF3D7_1337100) (Q8IDW1 1-305): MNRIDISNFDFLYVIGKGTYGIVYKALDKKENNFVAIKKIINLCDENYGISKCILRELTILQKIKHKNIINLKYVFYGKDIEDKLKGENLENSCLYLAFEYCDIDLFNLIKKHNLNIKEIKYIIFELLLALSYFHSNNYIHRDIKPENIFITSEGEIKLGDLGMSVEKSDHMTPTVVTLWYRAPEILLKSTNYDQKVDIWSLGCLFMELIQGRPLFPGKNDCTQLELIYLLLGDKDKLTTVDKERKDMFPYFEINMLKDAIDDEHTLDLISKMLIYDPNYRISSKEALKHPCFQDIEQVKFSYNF

[7] = molecular target: Protein kinase 7 (PK7), Plasmodium falciparum 3D7 (PF3D7_0213400) (UniProt Q7YTF7); experiment: inhibition of Plasmodium PK7 catalytic activity – biochemical, TCAMS antimalarial set, Kinase-Glo luminescence (AID 1159587); details: recombinant PfPK7, Kinase-Glo ATP depletion luminescence
Chain of Protein kinase 7 (PK7), Plasmodium falciparum 3D7 (PF3D7_0213400) (Q7YTF7 1-343): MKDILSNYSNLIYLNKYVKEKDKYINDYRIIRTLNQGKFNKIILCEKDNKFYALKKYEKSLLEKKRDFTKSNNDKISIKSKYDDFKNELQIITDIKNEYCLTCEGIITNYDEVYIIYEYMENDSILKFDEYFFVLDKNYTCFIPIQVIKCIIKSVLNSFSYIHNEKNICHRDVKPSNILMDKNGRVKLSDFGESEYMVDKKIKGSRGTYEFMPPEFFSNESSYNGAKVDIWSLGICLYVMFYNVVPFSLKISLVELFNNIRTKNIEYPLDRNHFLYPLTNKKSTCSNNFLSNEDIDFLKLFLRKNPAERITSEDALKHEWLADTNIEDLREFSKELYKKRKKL

[8] = molecular target: Calcium-dependent protein kinase 4 (Plasmodium falciparum (isolate 3D7)) (UniProt Q8IBS5); experiment: PfCDPK4 kinase inhibitors, biochemical, TCAMS library (AID 1159588; cut-off not given, nearly all actives have IC50 up to about 0.91 µM); details: recombinant PfCDPK4, Kinase-Glo ATP depletion luminescence
Chain of Calcium-dependent protein kinase 4 (Plasmodium falciparum (isolate 3D7)) (Q8IBS5 whole entry, looked up): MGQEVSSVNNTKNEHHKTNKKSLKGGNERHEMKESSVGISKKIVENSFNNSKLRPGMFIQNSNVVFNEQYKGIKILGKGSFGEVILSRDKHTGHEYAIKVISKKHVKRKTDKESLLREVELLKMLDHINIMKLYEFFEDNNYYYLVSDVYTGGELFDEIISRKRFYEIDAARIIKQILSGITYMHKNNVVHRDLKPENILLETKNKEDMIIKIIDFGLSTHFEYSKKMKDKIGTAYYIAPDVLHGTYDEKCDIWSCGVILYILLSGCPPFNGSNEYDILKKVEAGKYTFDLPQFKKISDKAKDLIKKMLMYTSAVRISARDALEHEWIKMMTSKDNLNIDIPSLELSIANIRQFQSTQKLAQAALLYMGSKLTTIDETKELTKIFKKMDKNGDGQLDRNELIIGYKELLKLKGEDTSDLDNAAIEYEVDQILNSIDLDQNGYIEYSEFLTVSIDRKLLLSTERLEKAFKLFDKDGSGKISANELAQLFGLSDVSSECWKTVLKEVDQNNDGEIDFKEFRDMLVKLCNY

SMILES	growth inhibition [1]	inhibition [2]	inhibition [3]	growth inhibition [4]	outcome [5]	outcome [6]	outcome [7]	outcome [8]
Oc1ccc(CN2CCN(CCOC(c3ccccc3)c3ccc(Cl)cc3)CC2)cc1Cl (stereo unspecified)	97% (active)	11% (inactive)	-3% (inactive)	98% (active)	inactive	inactive	inactive	inactive
COc1ccc(NC(=S)NC(NC(=O)CF)C(Cl)(Cl)Cl)cc1[N+](=O)[O-] (stereo unspecified)	-4% (inactive)	66% (active)	0% (inactive)	97% (active)	inactive	inactive	inactive	inactive
Cn1nc(C(F)(F)F)cc1-c1ccc(C(=O)NC2CCC(CN3CCC(c4c[nH]c5ccccc45)CC3)CC2)s1 (stereo unspecified)	97% (active)	45% (inactive)	-1% (inactive)	101% (active)	inactive	inactive	inactive	inactive
O=C(CCc1ccc(Cl)cc1Cl)NC1CCC(CN2CCC(c3c[nH]c4ccccc34)CC2)CC1 (stereo unspecified)	4% (inactive) and 45% (inactive)	33% (inactive) and 44% (inactive)	-4% (inactive) and 2% (inactive)	97% (active) and 100% (active)	inactive	inactive	inactive	inactive
COc1ccc2nc(-c3ccc(F)cc3)cc([C@@H](O)[C@@H]3C[C@@H]4CCN3CC4C=NO)c2c1 (stereo partly specified)	94% (active)	14% (inactive)	-2% (inactive)	100% (active)	inactive	inactive	inactive	inactive
CC(=O)N(Cc1ccccc1-c1cccc(CNCc2ccc3c(c2)OCO3)c1)C1CCN(Cc2ccccc2)CC1	44% (inactive)	17% (inactive)	-3% (inactive)	85% (active)	inactive	inactive	inactive	inactive
CC[C@H]1CN2CC[C@@H]1C[C@H]2[C@H](O)c1cc(-c2c(C)noc2C)nc2ccc(OC)cc12	98% (active)	4% (inactive)	-1% (inactive)	100% (active)	inactive	inactive	inactive	inactive
CCOc1ccc(Br)cc1/C=C/C(=O)Nc1ccc2c(c1)[C@@H]1CC[C@H]2N1C	26% (inactive)	60% (active)	-2% (inactive)	89% (active)	inactive	inactive	inactive	inactive
CN1CC=C(c2c[nH]c3ccc(Br)cc23)CC1	80% (active)	-3% (inactive)	1% (inactive)	88% (active)	inactive	inactive	inactive	inactive
Cc1cc(CN2CCN(CCOC(c3ccccc3)c3ccccc3)CC2)ccc1O	96% (active)	9% (inactive)	-1% (inactive)	97% (active)	inactive	inactive	inactive	inactive
CS(=O)(=O)Nc1ccc2[nH]cc(C3CCN(CC4CCC(NC(=O)/C=C/c5ccccc5Cl)CC4)CC3)c2c1 (stereo unspecified)	7% (inactive)	12% (inactive)	2% (inactive)	96% (active)	inactive	inactive	inactive	inactive
CC[C@H]1CN2CC[C@@H]1C[C@H]2[C@H](O)c1cc(N2CCC(c3ccccc3)CC2)nc2ccc(OC)cc12	98% (active)	45% (inactive)	-5% (inactive)	99% (active)	inactive	inactive	inactive	inactive
O=C(/C=C/c1ccc(Cl)cc1)NC1CCC(CN2CCC(c3c[nH]c4ccccc34)CC2)CC1 (stereo unspecified)	67% (active) and 90% (active)	39% (inactive) and 40% (inactive)	-6% (inactive) and 4% (inactive)	99% (active) and 100% (active)	inactive	inactive	inactive	inactive
CC(Cc1ccc(NC(=O)CCCc2ccccc2)cc1)NCCc1cccc(Cl)c1 (stereo unspecified)	3% (inactive)	12% (inactive)	-5% (inactive)	94% (active)	inactive	inactive	inactive	inactive
Cc1[nH]c2ccc(NS(C)(=O)=O)cc2c1C1CCN(CC2CCN(C(=O)/C=C/c3ccc(Cl)c(Cl)c3)CC2)CC1	83% (active)	15% (inactive)	-4% (inactive)	99% (active)	inactive	inactive	inactive	inactive
CC1(CCCCN2CC=C(c3c[nH]c4ccccc34)CC2)C(=O)Nc2ccccc21 (stereo unspecified)	90% (active)	3% (inactive)	4% (inactive)	94% (active)	inactive	inactive	inactive	inactive
Cc1[nH]c2ccccc2c1C1=CCN(CCCCCC23CCCc4cccc(c42)NC3=O)CC1 (stereo unspecified)	91% (active)	11% (inactive)	5% (inactive)	94% (active)	inactive	inactive	inactive	inactive
O=C(/C=C/c1ccc(Cl)c(Cl)c1)NC1CCC(CN2CCC(c3c[nH]c4cc(C(F)(F)F)ccc34)CC2)CC1 (stereo unspecified)	38% (inactive) and 85% (active)	11% (inactive) and 40% (inactive)	1% (inactive) and 6% (inactive)	98% (active) and 102% (active)	inactive	inactive	inactive	inactive
CS(=O)(=O)Nc1ccc2[nH]cc(C3CCN(CC4CCN(C(=O)/C=C/c5ccc(Cl)c(Cl)c5)CC4)CC3)c2c1	92% (active)	27% (inactive)	-5% (inactive)	101% (active)	inactive	inactive	inactive	inactive
COC(=O)c1ccc(CC(C)NCC(O)c2cccc(C(F)(F)F)c2)c(OC)c1 (stereo unspecified)	98% (active)	5% (inactive)	7% (inactive)	100% (active)	inactive	inactive	inactive	inactive
Cc1cc(-c2ncc[nH]2)ccc1-c1ccc(C(=O)N2CCc3cc4c(cc32)C2(CCN(C)CC2)CO4)cc1	98% (active)	32% (inactive)	0% (inactive)	101% (active)	inactive	inactive	inactive	inactive
CC(C)NC(=O)Cn1cc(C2CCN(CC3CCN(C(=O)/C=C/c4ccc(Cl)c(Cl)c4)CC3)CC2)c2ccccc21	55% (active)	31% (inactive)	-2% (inactive)	97% (active)	inactive	inactive	inactive	inactive
